Measurements: PubChem BioAssay AID1347076 (National Center for Advancing Translational Sciences (NCATS), 2019)
About 13,000 (3.2%) of roughly 400,000 compounds were called active. Entries that show only a call come without a potency. About 18% were inconclusive and are not listed. The sample holds actives, similar compounds and a random draw of the others, so the mix is not that of the screen. The call rests on the fitted dose curve; in most records, active means well fitted cell-killing curve with a large enough effect; inconclusive means small, poorly fitted or top-dose-only effect, or effect the other way; inactive means flat fitted curve, though single readings scatter.

assay: qHTS assay for MDR1-selective chemotherapeutics: Primary screen using the drug-selected MDR subline cells KB-V1; settings: KB-V1 MDR cells viability, CellTiter-Glo, 72 h; series mostly up to 46.1 µM; further: nearly all actives have a fitted effect of over 60% in size
From the text: A prime difficulty in effectively treating cancer is the development of cellular resistance to multiple structurally unrelated anticancer drugs, a phenomenon known as multidrug resistance (MDR). […] Numerous strategies to overcome P-gp-mediated MDR have been explored, including the design of drugs that evade recognition and efflux, and development of inhibitors to block efflux and restore drug accumulation. […] An alternative approach is to exploit resistance by identifying drugs that target MDR cells over the non-resistant parental cells from which they were selected. […] The development of MDR1-selective agents represents a new strategy for resolving multidrug resistance, as it remains a long-standing clinical challenge for cancer chemotherapy.
Our goal is to identify compounds that selectively kill P-gp-expressing MDR cells. We will identify MDR1-selective compounds by comparing toxicity of compounds in the screening library against parental, drug-naive (KB-3-1) adenocarcinoma cells as well as their drug-selected MDR sub-line (KB-V1). The differential toxicity of compounds against these two cell lines will be used to identify MDR1-selective compounds, whose cytotoxicity is potentiated, rather than diminished, by P-gp expression. This assay will be utilized to conduct a quantitative high-throughput screen (qHTS) in collaboration with the NIH Chemical Genomics Center to identify selective agents, and probe hits arising from the screen will be validated using secondary assays and characterized through a well-established follow-up research program. This screen was run against the entire NCGC library collection of about 400,000 compounds.
NIH Molecular Libraries Probe Production Network [MLPCN]
NIH Chemical Genomics Center [NCGC]
PI: Michael Gottesman, National Cancer Institute, NIH
Briefly, 5 microL of media containing either KB-V1 cells (columns 1-2, 4-48) are dispensed into Greiner white, treated solid-bottom 1536-well assay plates (media-only control is added to column 3). Compounds are then transferred via Kalypsys pin tool equipped with 1536-pin array (10 nL slotted pins, V&P Scientific, San Diego, CA). Following addition of compound, the plates are incubated at 37 degrees C for 72 hours. CellTiter-Glo (2.5 µL/well) is then added, and the plates are read in a ViewLux reader (Perkin-Elmer, clear luminescence filter, 1 second exposure, 1x binning) following a 10 minute incubation. All cells are dispensed in DMEM phenol-red free media containing 10% FBS.
Library plates were screened starting from the lowest and proceeding to the highest concentration. Vehicle-only plates, with DMSO being pin-transferred to columns 5-48, will be inserted uniformly at the beginning and the end of each library in order to monitor and record any shifts in the background, which can be affected by reagent dispensers or loss in enzyme activity over time. Screening data will be corrected, normalized, and concentration-effect relationships will be derived by using publicly-available NCGC, NCATS curve fitting algorithms (http://ncgc.nih.gov/pub/openhts).
Potency means the concentration at half of the fitted maximal effect.

| SMILES | Potency |
| --- | --- |
| COc1cccc(C(=O)N2C[C@H]3C[C@@H](C2)c2cccc(=O)n2C3)c1 | inactive |
| c1ccc(C(CN2CCCCC2)c2ccccc2)cc1 | inactive |
| O=C(c1cc2nc(-c3ccccc3)cc(-c3ccccc3)n2n1)N1CCC2(CC1)OCCO2 | 25.9 µM (active) |
| CC(CC(C#N)(c1ccccc1)c1ccccc1)N1CCCCC1 (stereo unspecified) | inactive |
| CC/C(=N\NC(=O)c1ccccc1O)c1c(O)n(Cc2ccccc2)c(=O)[nH]c1=O | inactive |
| CN(C)C(=O)Oc1ccc2c(c1)O/C(=C\c1ccccc1)C2=O | inactive |
| Oc1ccc2c3c1OC1[C@H](O)CC[C@@]4(O)[C@@H](C2)N(CC2CC2)CC[C@]314 (stereo partly specified) | inactive |
| CCC(=NCc1ccco1)c1c(O)n(Cc2ccccc2)c(=O)[nH]c1=O | 3.66 µM (active) |
| CCn1cc(CN2CCCC(C(=O)c3cccc(C(F)(F)F)c3)C2)cn1 (stereo unspecified) | inactive |
| NC(=O)Cn1cc(C(=O)c2ccccc2F)c2ccccc21 | inactive |
| OCC#CC[N+]1(CC#Cc2ccccc2)CCCC1 | inactive |
| Cc1ccc(OC(=O)N(C)C[C@@H]2OCc3cnnn3CCCC(=O)N([C@H](C)CO)C[C@@H]2C)cc1 | inactive |
| O=C(c1ccccc1[N+](=O)[O-])N1CCC2(CC1)OCCO2 | inactive |
| O=C(Nc1cccc2ccccc12)N1CCC2(CC1)OCCO2 | inactive |
| CCN1C(=O)NC(=O)C2(CCCC2)C1=O | inactive |
| Cc1cc(C(=O)OCC(=O)Nc2c(F)cccc2F)c(C)n1C1CC1 | inactive |
| Cc1cccc(NC(=O)OC2CN3CCC2CC3)c1 (stereo unspecified) | inactive |
| O=c1c2ccccc2nc(CBr)n1-c1ccc(Cl)cc1 | inactive |
| CCCCCn1c(=O)c(C(=O)NCc2ccccn2)c(O)c2ccccc21 | 14.6 µM (active) |
| c1cc2c(c(NC3=NCCCS3)c1)CCCC2 | inactive |
| C[C@H]1CN([C@@H](C)CO)C(=O)CCCn2nncc2CO[C@H]1CN(C)C(=O)Oc1ccccc1 | inactive |

| SMILES | Potency |
| --- | --- |
| CCC(C)n1c(O)c(/C=N/Nc2nc3c(c(=O)n(C)c(=O)n3C)n2C)c(=O)[nH]c1=S (stereo unspecified) | inactive |
| CC(=O)NCC1=C(c2ccc3ccccc3c2)C[C@@H]2CC[C@H]1N2Cc1ccco1 | inactive |
| O=C1C2CCN(CC2)C1(CO)CO | inactive |
| CCCCCCCCCCCCn1ccc(=N)cc1 | 8.2 µM (active) |
| COc1cc(C(=O)N2Cc3ccc(Br)cc3-n3nncc3C2)cc(OC)c1OC | inactive |
| CC(C)(C)c1ccc(CN2C(=O)CN=C(c3ccccc3)c3ccccc32)cc1 | 16.4 µM (active) |
| COC1=C[C@@H]2[C@@H]3Cc4ccc(OC)c(O)c4[C@]2(CCN3C)CC1=O | inactive |
| O=C(NCC1=C(c2ccc3ccccc3c2)C[C@@H]2CC[C@H]1N2Cc1ccco1)c1cccs1 | inactive |
| CC1CCC(N(C)C2CCN(C)CC2)CC1 (stereo unspecified) | inactive |
| COc1cc(-n2c(=S)[nH]c3ccc(C)cc3c2=O)c(Cl)cc1Cl | 9.2 µM (active) |
| CC(=O)OC1C2(CC3N4C(=O)C5(CO)SSC4(CC31O)C(=O)N5C)OC(C)C(C)(C)C2=O (stereo unspecified) | 2.31 µM (active) |
| CC(=NCC1CCCO1)c1c(O)n(-c2ccccc2)c(=O)[nH]c1=O (stereo unspecified) | inactive |
| CC12CCC(O)CC1CCC1C2CCC2(C)C(C(=O)CC(O)C(F)(F)F)CCC12 (stereo unspecified) | 23.1 µM (active) |
| COC(=O)C1=C(c2ccc(-c3ccccc3)c(F)c2)C[C@@H]2CC[C@H]1N2C(=O)NCc1ccc(F)cc1 | 20.6 µM (active) |
| CC(C)(C)c1ccc(OC(=O)N2CCCCC2)cc1 | inactive |
| COC(=O)C1=C(c2ccc(OCc3ccccc3)cc2)C[C@@H]2CC[C@H]1N2C(=O)NCc1ccc(Cl)cc1 | 14.6 µM (active) |
| CCCCC(=O)N/N=C/c1c(O)n(CCC2=CCCCC2)c(=O)[nH]c1=O | inactive |
| CC1C2Cn3c(nc4ccccc43)C1N(C)O2 (stereo unspecified) | inactive |
| CC(Cc1ccccc1)NCCC(c1ccccc1)c1ccccc1 (stereo unspecified) | 14.6 µM (active) |
| CCC(=NCCCO)c1c(O)n(-c2ccc(OC)cc2)c(=O)[nH]c1=O | inactive |
| S=C(NCCc1ccccc1)N1Cc2cc(N3CCOCC3)ccc2-n2nncc2C1 | inactive |

| SMILES | Potency |
| --- | --- |
| O=c1c2ccccc2[nH]c(=S)n1-c1cccc(Cl)c1 | inactive |
| O=C(CCN1CCCCC1)NCC(=O)Nc1ccc(Br)cc1C(=O)c1ccccc1 | 18.4 µM (active) |
| CCCOC(=O)C1C2c3ccccc3C(c3ccccc32)C1C(=O)O (stereo unspecified) | inactive |
| C[C@]12CCC3C(CC[C@H]4C[C@@H](O)CC[C@]34C)C1C[C@@H](O)[C@H]2O (stereo partly specified) | inactive |
| CCOC(=O)CC(SP1(=S)OCC2(CCCCO2)C(C2CCCCO2)O1)C(=O)OCC (stereo unspecified) | inactive |
| c1ccc(N2Cc3ccccc3-n3nncc3C2)nc1 | inactive |
| CC1([N+](=O)[O-])COP(=O)(Nc2ccc(F)cc2)OC1 (stereo unspecified) | inactive |
| CC(=O)C1(O)CCC2C3CCC4=C(Cl)C(=O)CCC4(C)C3CCC21C (stereo unspecified) | inactive |
| O=C1CC(=O)N(Cc2ccccc2)C(=O)N1CCCCCCN1C(=O)CC(=O)N(Cc2ccccc2)C1=O | inactive |
| C[N+]12CN3CN(CN(C3)C1)C2 | inactive |
| Cc1cccc(OP(=O)(Oc2cccc(C)c2)OC(c2ccccc2)C(F)(F)F)c1 (stereo unspecified) | inactive |
| CCc1ccc(OCC(=O)N2CCN(CC(=O)Nc3ccccc3Cl)CC2)cc1 | inactive |
| Cc1ccc(-c2cc(C(=O)N3CCC4(CC3)OCCO4)no2)cc1 | inactive |
| N#Cc1c(Cl)c(Cl)c(Cl)c(C#N)c1Cl | inactive |
| N#Cc1ccc(Cn2cc(C(=O)c3ccco3)c3ccccc32)cc1 | 18.4 µM (active) |
| CC1CC=CCC12C(=O)NC(=S)NC2=O (stereo unspecified) | inactive |
| O=C(CCC(=O)N1C[C@H]2C[C@@H](C1)c1cccc(=O)n1C2)NCc1ccccc1C(F)(F)F | inactive |
| CCCCCCN=C(CC)c1c(O)n(CCCC)c(=O)[nH]c1=O | 5.17 µM (active) |
| CSCCC(c1nnnn1C(C)(C)C)N1CCC(n2c(=O)[nH]c3ccccc32)CC1 (stereo unspecified) | inactive |
| CN(C)CCCN=Cc1c(O)n(Cc2ccco2)c(=O)[nH]c1=O | inactive |
| O=C1NCN(c2ccccc2)C12CCN(C(c1cccs1)c1nnnn1C1CCCCC1)CC2 (stereo unspecified) | inactive |

| SMILES | Potency |
| --- | --- |
| Cc1cc(-c2ccc(N)c(C)c2)ccc1N | inactive |
| CC(C)Nc1nc(Cl)nc(NC(C)C)n1 | inactive |
| C[C@]12CCC3C(CC[C@H]4[C@H](O)[C@H](O)CC[C@]34C)C1CCC2=O (stereo partly specified) | inactive |
| Cc1ccc(N2C(=O)NC(=O)C(CCc3ccncc3)(Cc3cccc(Cl)c3Cl)C2=O)cc1 (stereo unspecified) | inactive |
| COc1cc(C(c2c(O)c3ccccc3oc2=O)c2c(C)n(C)n(-c3ccccc3)c2=O)ccc1O (stereo unspecified) | inactive |
| c1cc2c(cc1C1OCC3C(c4ccc5c(c4)OCO5)OCC13)OCO2 (stereo unspecified) | inactive |
| COC(=O)CN(CCCl)P1(=O)OCCCN1CCCl (stereo unspecified) | inactive |
| Cc1ccccc1NC(=O)COC(=O)c1cc(C)n(C2CC2)c1C | 13 µM (active) |
| Cc1nn(-c2ccccc2)c(C)c1NC(=O)COC(=O)Cc1ccccc1 | inactive |
| O=P(OC1=CCCCC1)(c1ccccc1)c1ccccc1 | inactive |
| CCC(C)(O)C(=O)OC1C(=O)OC2CC3C(C)=CC(=O)C(O)C3(C)C3C4(O)OCC23C1C(C)C4O (stereo unspecified) | 11.6 µM (active) |
| COc1ccc(NC(=O)N2Cc3ccccc3-n3nncc3C2)cc1 | inactive |
| CCCCn1c(O)c(C(CC)=NCc2ccco2)c(=O)[nH]c1=O | 20.6 µM (active) |
| COc1ccc2c(c1)NP(=S)(c1ccccc1)N2 (stereo unspecified) | inactive |
| O=C(N/N=C/c1c(O)n(Cc2ccccc2)c(=O)[nH]c1=O)c1ccccc1 | inactive |
| O=C1NC(=O)C(CCOc2ccccc2)(CCc2ccccc2)C(=O)N1 | inactive |
| CC(C)c1ccc(OCC(=O)N2CCCN(C)CC2)cc1 | inactive |
| CC(=O)Nc1ccccc1C(=O)OCC(=O)c1cccc2ccccc12 | inactive |
